The subject of the assay is P. falciparum stage V gametocytes. More on the design: BacTiter-Glo ATP luminescence viability of purified stage V gametocytes in 384-well plates, per cent inhibition versus DMSO. Conditions: 48 h, 5 µM, inhibitor.

Like-named read-outs stand apart in the source and are kept apart here. In all, about 13,000 compounds went through this assay and about 3,200 (25%) showed an effect of 50% or more. This is one part of the list.

As for `CC1(C)N=C(N)N=C(N)C1c1ccc(Cl)cc1` (stereo not drawn) [TCMDC-137610], the % Inhibition (in general, the relative decrease from the control value, in per cent) is recorded as 17.18%. As for `O=C(Nc1ccc(N2CCN(Cc3cccc(F)c3)CC2)cc1)c1cccs1` [TCMDC-134999], the “% Inhibition” value was -0.3438%. The same measure, in the same setting: the value for `NC12CC3CC(CC(C3)C1)C2` [TCMDC-125869] was 6.577%; that for `COc1ccc(-c2csc3ncnc(Cl)c23)cc1` [TCMDC-123805] was 65.98%; that for `COc1cc(CN2CCN(c3ccnc(N(C)C4CCN(C)CC4)n3)CC2)cc(Cl)c1O` [TCMDC-125096] was -14.35%. On the same count and under the same terms, to `CN(C)CCC=C1c2ccccc2Sc2c(O)cc(Cl)cc21` [TCMDC-123466] belongs -77.93%; to `N=C(N)c1ccc(Nc2nc(Nc3ccc(-c4ccccc4)cc3)ncc2[N+](=O)[O-])cc1` [TCMDC-136145], 99.81%; to `Clc1ccccc1CCNCC1CCN(CC2CCCCC2)CC1` [TCMDC-141344], 100.3%.

For `COc1cccc2cc(C(=O)N[C@@H](CC(C)C)C(=O)N[C@H](C=NN3CCCC3=O)Cc3ccccc3)oc12` [TCMDC-136091], the “% Inhibition” value is 20.05%.

On to `c1ccc(COc2ccccc2COc2ccccc2-c2ccc3cccnc3n2)cc1` [TCMDC-136713], for which the “% Inhibition” value is 16.91%. As to `CCOc1ccc(Nc2nc(N)c3ccccc3n2)cc1.Cl` [TCMDC-123748], the “% Inhibition” value stood at 31.55%. In the case of `CNCCNCc1cccc(-c2ccc(-c3nc4ccccc4[nH]3)s2)c1` [TCMDC-132823], the “% Inhibition” value is given as 28.05%.

In the case of `CCOc1ccc(Br)cc1/C=C/C(=O)Nc1ccc2c(c1)C1CCC2N1C` (stereo not shown) [TCMDC-134191], the “% Inhibition” value was determined as -33.77%. Same read-out and setting: the value for `O=S(=O)(Nc1ccc2nccc(N3CCNCC3)c2c1)c1ccc2oc3ccccc3c2c1` [TCMDC-139406] was -1.818%. `COc1ccccc1Cc1c(C)nc2nc(N)nc(N)c2c1C` [TCMDC-137247]: the “% Inhibition” value was determined as 65.53%. Same read-out and setting: to `CN(C)C1CCN(CC#Cc2cc3ncnc(Nc4ccc(OCc5cccc(F)c5)c(Cl)c4)c3s2)CC1` [TCMDC-138804] belongs 11.68%.

For the compound `CCC(C)(C)NC(=O)C(c1cccc(OC)c1)N(C(=O)CNC(=O)c1cccs1)c1ccc2c(c1)OCCO2` (stereo not shown) [TCMDC-125637], the “% Inhibition” value is listed as 1.141%. As to `Oc1ccccc1CNCC(O)c1cc(C(F)(F)F)cc(C(F)(F)F)c1` (stereo not shown) [TCMDC-140304], the “% Inhibition” value was -68.09%. `Cc1cc(OCC(=O)Nc2ccc(-c3nc4ccccc4[nH]3)cc2)cc(C)c1Cl` [TCMDC-125674]: the “% Inhibition” value is on record as -10.97%. With `CCCN1CCc2c(sc3nc(SCC(=O)Nc4ccc(C)cc4)n(-c4ccc(C)cc4)c(=O)c23)C1` [TCMDC-125451], the “% Inhibition” value is reported as 5.583%. As for `Cc1ccc(-n2c(=O)c3c(n4c(SC(C)C)nnc24)-c2ccccc2CC32CCCCC2)cc1` [TCMDC-125077], the “% Inhibition” value is -67.75%. With `O=C(NCCCCN1CCC(c2ccc3c(c2OC(=O)c2ccc(NC(=O)c4ccc(Cl)cc4)cc2)CCCC3)CC1)c1ccc(NC(=O)c2ccc(Cl)cc2)cc1` [TCMDC-138644], the “% Inhibition” value worked out at 102.3%. `CCc1cn(C)c2c(N3CCCC3=O)cc(C(=O)N[C@@H](Cc3ccccc3)[C@H](O)CNC(C)(C)c3cccc(OC)c3)cc12` [TCMDC-135196]: the “% Inhibition” value stood at 90.21%. On the same count and under the same terms, the value for `O=C(Nc1ccc(OC2CCN(Cc3ccsc3)CC2)c(Cl)c1)c1cccs1` [TCMDC-133740] was -2.262%.

`NS(=O)(=O)c1cncc(-c2ccc3nccc(-c4cn[nH]c4)c3n2)c1` [TCMDC-134293]: the “% Inhibition” value stood at 66.05%. On to `C[C@H](NC(=O)c1c(OC2CN(C(c3ccccc3)c3ccccc3)C2)c(-c2ccccc2)nc2ccccc12)C1CCCCC1` [TCMDC-135543], for which the “% Inhibition” value is recorded as -26.28%. On the same count and under the same terms, to `O=c1ccc2ccc(F)c3c2n1CC3CN1CCC(NCc2cccc(-c3cccs3)c2)CC1` (stereo not shown) [TCMDC-134415] belongs 19.28%; to `Oc1ccc(Cl)cc1-c1cc(C(F)(F)F)nc(-c2ccccc2)n1` [TCMDC-123665], 32.7%; to `c1ccc(CN2CCCN(c3ccc4c(c3)CCN(Cc3ccc(-c5ncc[nH]5)cc3)CC4)CC2)cc1` [TCMDC-136549], 6.085%.

On to `Cc1ccc(CNc2cc(C(F)(F)F)nc(-c3ccc(S(C)(=O)=O)cc3)n2)cc1` [TCMDC-138598], for which the “% Inhibition” value turned out to be 20.79%.

As to `CN1CCC(NC(=O)c2cccc(Nc3cc(Nc4cccc(Br)c4)ncn3)c2)CC1` [TCMDC-124773], the “% Inhibition” value is on record as -81.1%. On the same count and under the same terms, the value for `Cc1cccc2nc(-c3ccc(-c4cccc(CNC5CCN(C)CC5)c4)s3)[nH]c12.O=C(O)C(F)(F)F` [TCMDC-132736] was 105.5%; that for `NCCCNc1nccc(N2CCc3ncnc(Nc4ccc(OCc5cccc(F)c5)c(Cl)c4)c3C2)n1` [TCMDC-135456] was 85.39%; that for `Cc1nc2ccc([N+](=O)[O-])cc2c(=O)n1OCc1ccccc1` [TCMDC-131598] was 18.76%. On the same count and under the same terms, the value for `Cc1cc(Nc2ccccc2)nc(NCCOc2ccccc2)n1` [TCMDC-137574] was 48.49%; that for `CCOC(=O)CCCc1cc(NC2CCN(C)CC2)nc(Nc2ccc(C)cc2)n1` [TCMDC-134016] was -52.81%; that for `CN1CCN(c2ccc(Nc3ncc(Cl)c(Nc4cccnc4C(N)=O)n3)cc2)CC1` [TCMDC-134164] was -84.83%.

In the case of `CC(CN1CCN(C)CC1)C(=O)Nc1cccc(-c2ccc(-c3nc4ccc(F)cc4[nH]3)cc2)c1` (stereo not shown) [TCMDC-137146], the “% Inhibition” value came out at 77.49%. Consider `O=C(Nc1ccc(C(=O)OCC2CCCCC2)cc1)N[C@@H](Cc1ccc(O)cc1)C(=O)NC1CCN(Cc2ccc(O)cc2)C1` (stereo partly drawn) [TCMDC-135357], for which the “% Inhibition” value is -23.12%.

For `Cc1cc(NCC2CCN(CC3CCCCC3)C2)nc(Nc2ccc(Cl)cc2)n1` (stereo not shown) [TCMDC-137020], the “% Inhibition” value is on record as -71.76%. With `O=C(Cc1ccc[n+]([O-])c1)Nc1cccc(-c2cccc(-c3nc4cc(C(F)(F)F)ccc4[nH]3)c2)c1` [TCMDC-136990], the “% Inhibition” value was -75.57%.

As to `CCOc1cc(Cl)c(C(C)NC(=O)c2ccccc2)cc1OCC` (stereo not shown) [TCMDC-123744], the “% Inhibition” value turned out to be 73.45%. The same measure, in the same setting: the value for `COc1ccc(NC(=O)N2CCCN(CCCCCNC(=O)/C=C/c3ccc(C(F)(F)F)cc3)CC2)cc1Cl` [TCMDC-136109] was -28.75%; that for `COc1ccc(CCNC(=O)c2cc3c(=O)n4cccc(C)c4nc3n(C)c2=N)cc1` [TCMDC-125129] was 30.65%; that for `Cc1noc(C)c1CN1Cc2ccccc2OC2(CCN(Cc3c[nH]c4cnccc34)CC2)C1` [TCMDC-133381] was 19.56%.

For the compound `CC(=O)Nc1cc(C(=O)Nc2cccc(-c3cccc(-c4nc5ccc(C(F)(F)F)cc5[nH]4)c3)c2)ccc1C` [TCMDC-137039], the “% Inhibition” value was 68.75%. Still for that read-out and setting: to `CC(C)NCc1ccc(-c2cccc(-c3nc4ccc(F)cc4[nH]3)c2)cc1` [TCMDC-132737] belongs 4.072%; to `CC(=O)Nc1ncc(C(=O)Nc2cccc(-c3cccc(-c4nc5c(C)cccc5[nH]4)c3)c2)s1` [TCMDC-136920], 35.18%. On the same count and under the same terms, to `COC(=O)c1ccccc1N1CCN(CCCCNC(=O)c2ccc(NC(=O)c3cc(Cl)cc(Cl)c3)cc2)CC1` [TCMDC-138235] belongs 7.414%; to `NC(=O)COc1c(C2CCN(CCN3CCC(CNC(=O)c4ccc(-c5ccc(C(F)(F)F)cc5)cc4)CC3)CC2)ccc2c1CCCC2` [TCMDC-134308], 93.17%.

Turning to `COc1ccc(Nc2nc(N/N=C/c3ccc(-c4ccc([N+](=O)[O-])cc4)o3)nc(Nc3ccccc3)n2)cc1` [TCMDC-124187], the “% Inhibition” value is 17.9%. On the same count and under the same terms, the value for `Cc1cc(C)cc(OCC(O)CN(Cc2cc(Cl)cc(Cl)c2)C(=O)Nc2ccc(Cl)cc2)c1` (stereo not shown) [TCMDC-141475] was 25.73%; that for `CC(CN1CCN(C)CC1)C(=O)Nc1cccc(-c2cccc(-c3nc4ccc(F)cc4[nH]3)c2)c1` (stereo not shown) [TCMDC-137145] was 48.07%; that for `COc1c(C2CCN(CCCCNC(=O)c3ccc(-c4ccc(Cl)cc4)c(OCCN(C)C)c3)CC2)ccc2c1CCCC2` [TCMDC-134371] was 101.9%.

Take `CCC1CCCCN1S(=O)(=O)c1ccc(OC)c(N2CCN(C(=O)C(Cl)(Cl)Cl)CC2)c1` (stereo not drawn) [TCMDC-139255]: the “% Inhibition” value was 3.13%. Same read-out and setting: the value for `CCn1ccc2c(N3CCCC3=O)cc(C(=O)N[C@@H](Cc3ccccc3)[C@H](O)CNC(C)(C)CCCC(C)C)cc21` [TCMDC-135313] was 55.34%; that for `COc1ccc2nccc([C@@H](O)CN3CCC(NCc4ccc5c(c4)sc(=O)n5C)CC3)c2c1` [TCMDC-141149] was -6.737%. The same measure, in the same setting: to `CCOc1c(Br)cc(C)cc1CNCCCNc1nc2ccccc2[nH]1` [TCMDC-140090] belongs 7.25%. Regarding `CCC(CC(NCCCCNC(=O)c1ccc(NC(=O)c2ccc(Cl)cc2)cc1)c1ccccc1)c1ccccc1OC` (stereo not shown) [TCMDC-138580], the “% Inhibition” value (% Inhibition) is recorded as -0.1612%. With `O=C(Nc1ccc(C(F)(F)F)cc1)c1ccc(S(=O)(=O)NC2CCN(Cc3ccccc3)C2)cc1` (stereo not drawn) [TCMDC-133675], the “% Inhibition” value is recorded as 7.046%. Still for that read-out and setting: to `CCCCCCCCCCN1C(=O)C2C(CCCCNC(C)=O)NC3(C(=O)N(Cc4ccc(C(C)(C)C)cc4)c4ccccc43)C2C1=O` (stereo not shown) [TCMDC-139772] belongs 47.42%; to `CC(=O)N[C@@H]1c2cc(C(C)=O)ccc2OC(C)(C)[C@@H]1O` [TCMDC-139001], 15.15%; to `O=C(N[C@@H](Cc1ccccc1)C(=O)NCCN1CCCC1)c1ccc(O)c(-c2ccc(Cl)c(Cl)c2)c1` [TCMDC-140829], 26.26%.

Take `O=C1CCCC1Sc1nc2ccccc2c(=O)n1-c1ccc(Cl)c(Cl)c1` (stereo not shown) [TCMDC-125029]: the “% Inhibition” value worked out at -36.37%.

For `O=C(NC1CC1)c1ccc(N2CCCC(COc3ccc4c(c3)CCCC4)C2)nc1` (stereo not shown) [TCMDC-134263], the “% Inhibition” value is reported as 18.7%. Same read-out and setting: the value for `CCc1nc(N)nc(N)c1-c1cccc(Cl)c1` [TCMDC-137371] was -15%; that for `Cc1cccc2[nH]c(-c3cc(-c4cn[nH]c4)cnc3N)nc12` [TCMDC-133561] was -9.324%.
